# Rows were chosen to be rich in hits. Some 11% of all compounds tested hit in one or more screens of this group.
# MCF10A rerep = A quantitative high throughput screen for small molecules that induce DNA re-replication in MCF 10a normal breast cells; MCF 10A DNA re-replication, Hoechst nuclear intensity, 48 h; Potency, µM (top dose mostly 46.1 µM), without a hit: top-dose activity, positive = re-replication, hits mostly activators; 350,000 compounds, 2.9% hits; AID 624296, 2012; note: potency is the fitted concentration of half-maximal effect; % of control where 0% means no effect; nearly all actives have a fitted effect of over 50% in size
# RORg inh = qHTS for inhibitors of ROR gamma transcriptional activity; Drosophila S2 Gal4-RORgamma UAS-luciferase reporter, 20 h; Potency, µM (titrated, usually from 53.6 µM), without a hit: at the highest dose activity change, negative = inhibition, actives largely listed as inhibitors; Nuclear receptor ROR-gamma (Mus musculus), P51450; 310,000 compounds, 5.4% hits; note: potency is the fitted concentration of half-maximal effect; % is set by controls: 0 for no effect and ±100 for the full control effect; nearly all actives have a fitted effect of over 60% in size
# Target sequence (P51450 whole entry, looked up, the tested form may be a part): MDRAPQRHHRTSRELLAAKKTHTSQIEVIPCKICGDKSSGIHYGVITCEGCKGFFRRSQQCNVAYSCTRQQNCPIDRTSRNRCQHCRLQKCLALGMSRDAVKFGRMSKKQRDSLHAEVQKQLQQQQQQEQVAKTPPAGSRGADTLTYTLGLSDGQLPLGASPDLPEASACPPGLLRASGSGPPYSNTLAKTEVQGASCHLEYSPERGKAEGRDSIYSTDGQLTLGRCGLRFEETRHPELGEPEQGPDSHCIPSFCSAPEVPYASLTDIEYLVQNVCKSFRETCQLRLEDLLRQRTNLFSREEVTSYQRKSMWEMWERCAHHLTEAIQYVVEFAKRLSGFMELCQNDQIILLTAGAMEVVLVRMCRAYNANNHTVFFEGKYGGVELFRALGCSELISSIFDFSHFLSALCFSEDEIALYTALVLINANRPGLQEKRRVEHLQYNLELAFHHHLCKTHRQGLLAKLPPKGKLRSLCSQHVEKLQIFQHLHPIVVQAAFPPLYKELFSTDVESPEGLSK
#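 Drosophila S2 cells stably expressing Gal4-DBD/mouse RORγ fusion under metallothionein promoter plus UAS-luciferase; compound 1 h, then 700 uM CuSO4 induction for 20 h at ambient temperature; inhibition read as reduced luminescence.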
# IL-1B inflam inh = qHTS for Inhibitors of Inflammasome Signaling: IL-1-beta AlphaLISA Primary Screen | AID 743279, 2014 | THP-1 LPS/ATP IL-1B secretion, AlphaLISA, 16 h; hits give low values | 360,000 compounds, 4.7% hits | activity change, % at 57.5 µM; in the data active = activity change below about -50%; inconclusive = mostly about -30% to -49%; note: % is set by controls: 0 for no effect and ±100 for the full control effect
#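 THP-1 cells pretreated 1 hr with compounds (up to 57.5 uM final), then stimulated with LPS (250 ng/mL final) plus ATP (1.25 mM final); secreted IL-1B measured by AlphaLISA after 16 hr, decreased signal indicating inhibition.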
# SW480 rerep = A quantitative high throughput screen for small molecules that induce DNA re-replication in SW480 colon adenocarcinoma cells; SW480 DNA re-replication, Hoechst DNA content imaging, 48 h; AID 624297, 2012; Potency, µM (top dose mostly 46.1 µM), for inactives: top-dose re-replication activation, actives largely listed as activators; 340,000 compounds, 1.8% hits; note: potency is the fitted concentration of half-maximal effect; % of control where 0% means no effect; nearly all actives have a fitted effect of over 55% in size
#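 Quantitative HTS format with DMSO vehicle controls; 48 hr drug incubation at 37 C, then 40 min Hoechst staining and scanning imager measurement at 405 nm excitation.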
# Gal4-VP16 FLuc = VP16 counterscreen qHTS for inhibitors of ROR gamma transcriptional activity; Drosophila S2 Gal4-VP16 UAS-luciferase, luminescence, 20 h; Potency, µM (doses to about 53.6 µM), inactives show top-dose activity, negative = inhibition, actives largely listed as inhibitors; 310,000 compounds, 3.5% hits;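 note: Gal4-VP16 expression switched on by copper sulfate through the metallothionein promoter; potency is the fitted concentration of half-maximal effect; % is set by controls: 0 for no effect and ±100 for the full control effect; nearly all actives have a fitted effect of over 50% in size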
# Starred values were filed as active, the others as inactive; i = inactive; ? = inconclusive; . = not tested or not shown; [ ] = another dose, or the depositor's remark. Unless noted, calls come from the whole dose curve; as a rule, active = well fitted curve in the direction sought with a large enough effect; inconclusive = small, poorly fitted or top-dose-only effect, or another doubt; inactive = no such curve, though single readings can be large; an effect the other way counts as inactive or inconclusive.
SMILES,MCF10A rerep,RORg inh,IL-1B inflam inh,SW480 rerep,Gal4-VP16 FLuc
Cc1cccc(C=Nc2ccccc2C(N)=O)c1,3.7µM*,39%,23,5.8µM*,-8%
COc1ccccc1-c1cnnc(N/N=C/c2ccc(-c3cccc(Br)c3)o2)n1,14%,1µM*,-22,2%,2µM*
CCOc1cc(NS(C)(=O)=O)c(OCC)cc1NC(=O)c1cccs1,6%,35%,-10,1%,3%
CN(C)CCCN(C(=O)c1ccc(C(=O)c2ccccc2)cc1)c1nc2c(F)cccc2s1,4%,-7%,?,?,-10%
CCOc1ccc(NC(=O)CN2C(=O)NC(C)(c3ccc(OC(F)F)cc3)C2=O)cc1 (configuration not stated),17%,0%,-67*,?,-22%
Cc1cc(C(=O)NN=C(Cc2ccccc2)Cc2ccccc2)c(C)o1,15%,?,-7,-1%,?
Cc1c(NS(=O)(=O)c2ccc(NC(=O)CCC(=O)O)cc2)c(=O)n(-c2ccccc2)n1C,0%,24%,-71*,-2%,0%
CCCn1nnc(NC(=S)NC(=O)c2ccc(-c3ccc(Br)cc3)o2)n1,2%,0.79µM*,17,-7%,2.5µM*
COc1ccccc1-c1nc2cc3ccccc3cc2nc1-c1ccccc1OC,?,-2%,-13,9.2µM*,-8%
CCc1ccccc1NC(=S)NCc1cccn1C,-8%,13µM*,0,5%,11µM*
CCNc1ncc2nc(-c3cccs3)c(=O)n(C)c2n1,.,-1%,.,.,?
O=C(CNS(=O)(=O)c1ccc(Br)s1)NCc1ccc(F)cc1,9%,33%,-15,-5%,-5%
C(=N\N1CCN(Cc2cccc3ccccc23)CC1)/c1cccnc1,26µM*,6%,-7,0%,-21%
COc1ccc(N2CCN(C(=O)CSc3ncnc4c3cnn4-c3ccccc3C)CC2)cc1,?,1%,7,-2%,-6%
COc1cc(C)ccc1OCc1cc(C(=O)N2CCCCCCC2)no1,16%,40%,-4,1%,26%
COc1ccc(-c2oc(=O)c3cc(OC)c(OC)cc3c2C#CCCCO)cc1,?,.,0,19%,.
CCCc1c(C(=O)N/N=C/c2ccc3c(c2)OCO3)nnn1-c1nonc1N,.,.,-1,.,.
COc1ccc(/C=N/NC(=O)c2cccc(NC(=O)c3ccccc3Cl)c2)cc1,2.6µM*,24%,88,6.5µM*,-1%
COc1cc(NC(=S)Nc2cccc(C)n2)cc(OC)c1OC,23%,2.5µM*,-18,6%,8.9µM*
CCC1(c2ccccc2)CN(C)C1=O (configuration not stated),.,.,-9,.,.
CCCCn1c(N)c(N(CCOC)C(=O)c2cccc(S(=O)(=O)N(CC)c3ccccc3)c2)c(=O)[nH]c1=O,-2%,.,14,-5%,.
O=c1oc2ccc(Br)cc2cc1S(=O)(=O)c1ccc(F)cc1,5.2µM*,-14%,-78*,28%,9%
CN=C1C=CC(=C(c2ccc(N(C)C)cc2)c2ccc(N(C)C)cc2)C=C1,18%,?,.,?,2.5µM*
CCc1ccc(NC(=S)N2CCN(S(=O)(=O)c3ccccc3)CC2)cc1,0%,18µM*,-17,-10%,?
CCCOc1ccc(-c2nc(N3CCN(CC)CC3)c3ccccc3n2)cc1,26%,-9%,-57*,?,-2%
SMILES,MCF10A rerep,RORg inh,IL-1B inflam inh,SW480 rerep,Gal4-VP16 FLuc
COc1cc(C2C3=C(COC3=O)Oc3cc4c(cc32)OCO4)ccc1OC(C)=O (configuration not stated),?,.,22,3.7µM*,.
C=CCn1c(C)cc(C(=O)CN2NS(=O)(=O)c3ccccc3C2=O)c1C,?,?,88,?,?
Cc1ccc(S(=O)(=O)Nc2ccc(-c3nc4ccc(C)cc4s3)cc2)cc1,23µM*,.,0,?,.
COc1cc(CNCCO)cc(Cl)c1OCc1ccc(Cl)cc1Cl,?,-2%,-83*,?,-8%
CC(CN1CCCC1)OC(=O)c1ccc(Cl)cc1 (configuration not stated),-9%,.,2,-13%,.
CO[C@H]1C[C@@H]2C[C@H](O)C[C@@H](CC(=O)O[C@@H](/C=C\CC(C)C)C[C@@H]3CC[C@H](C)[C@@H](C1)O3)O2,.,13%[10 µM],.,.,12%[10 µM]
CC(C)c1cc(C(=O)N/N=C/C=C/c2ccccc2)n[nH]1,-3%,?,?,-3%,20µM*
O=C(CNC(=O)c1ccc(S(=O)(=O)N2CCCC2)cc1)N/N=C/c1c(Cl)cccc1Cl,?,42%,-58*,17%,-14%
COc1ccc2nc(SCC(=O)NCc3ccc(S(N)(=O)=O)cc3)[nH]c2c1,-3%,0%,0,15%,1%
C(=N\N1CCN(Cc2ccccc2)CC1)/c1ccc(-c2ccccc2)cc1,2%,-26%,-1,-7%,-2%
O=C(Nc1ccc(Cl)cc1C(=O)NCc1cccnc1)c1ccc(Cl)cc1Cl,?,?,0,?,-1%
COc1ccc(C(=O)Nc2cc(C)on2)cc1[N+](=O)[O-],-7%,5%,-13,-15%,4%
COC(=O)/C=C1/N/C(=N\c2nc(C)cc(C)n2)N(c2cccc(C)c2)C1=O,18%,?,-69*,-2%,1%
CCCCCCSc1ccc(-c2nc3ccc(C)cn3c2NCCCC)cc1OC,.,.,-24,.,.
N#Cc1cc2c(nc1SCC(=O)Nc1sc3c(c1C#N)CCC3)CCCC2,?,15%,-60*,13%,14%
Cc1nn(-c2ccccc2)c2nc(-c3ccncc3)cc(C(=O)NCc3ccco3)c12,?,8%,-2,?,-19%
Nc1ncnc2c1ncn2[C@@H]1O[C@H](CNCc2ccc(-n3cccn3)cc2)[C@@H](O)[C@H]1O,-3%,.,-5,-46%[9.22 µM],.
O=C(N/N=C/c1ccccn1)c1ccc(NC(=O)c2ccc(F)cc2)cc1,13%,-6%,?,?,11%
CC(=O)N1CCN(c2ccc(NCc3ccc(F)cc3)cc2)CC1,-1%,51%,14,3%,11%
CC(=O)Nc1ccc(NC(=O)COC(=O)c2ccc(S(=O)(=O)N(C)c3ccccc3)cc2)cc1,8%,.,31,15%,.
COCC(=O)N/N=C\c1cccc(OC)c1OC/C=C/c1ccccc1,11%,13µM*,-2,16µM*,?
